In PubChem BioAssay AID1494158 (National Center for Advancing Translational Sciences (NCATS), 2020):
Inconclusive results are not listed. Calls of active or inactive are those of the source. The call rests on the fitted dose curve.

Experiment: VSV-G qHTS counterscreen for inhibitors of SARS-S pseudo-typed particle cell entry
Conditions: VSV-G pseudotyped particle entry counterscreen, luciferase; series mostly up to 57.1 µM

| SMILES | Potency |
| --- | --- |
| C/C=C(/C)C(=O)O[C@H]1C(C)=CC23C(=O)C(C=C(CO)[C@@H](O)[C@]12O)[C@H]1[C@@H](C[C@H]3C)C1(C)C (stereo partly drawn) | 215 nM (active) |
| COc1ccc(Cc2nccc3cc(OC)c(OC)cc23)cc1OC | 19200 nM (active) |
| Cc1nnc(C(=O)NC(C)(C)c2nc(C(=O)NCc3ccc(F)cc3)c(O)c(=O)n2C)o1 | 17.1 nM (active) |
